Hit rate of the full screen: of about 300,000 compounds, about 3,700 (1.2%) were called active. About 20% were inconclusive and are not listed. The call rests on the fitted dose curve; tested in HEK293 cells. The list comes from a sample in which actives are over-represented; it also holds similar structures and randomly drawn compounds.
Test: qHTS for Inhibitors of binding or entry into cells for Lassa Virus; further: nearly all actives have a fitted effect of over 50% in size
Conditions: Lassa virus pseudotype entry inhibition, cell reporter; series mostly up to 37.9 µM; activity change, negative = inhibition: at the top concentration
On the % scale 0 is the no-effect control and ±100 the full control effect; potency means the concentration at half of the fitted maximal effect.

SMILES	Potency	activity change, negative = inhibition
CCN(C(=O)CSc1cccc[n+]1[O-])c1ccccc1	–	-2.75% (inactive)
c1ccc(C(=NNc2nc3ccccc3s2)c2ccccn2)cc1	12.6 µM (active)	–
O=C(NCCN1CCN(Cc2ccccc2)CC1)c1cc2c(=O)[nH]c3ccccc3c2s1	–	-33.8% (inactive)
COc1cc(C(=O)N2CCN(c3ccc(Nc4ccc(C)cc4)nn3)CC2)cc(OC)c1OC	–	-25.3% [at 46.1 µM] (inactive)
Cc1nnc(SCC(=O)N2CCc3ccccc3C2)s1	–	15.2% (inactive)
CSc1ccccc1N1CCN(CCCCCC(=O)NC2CCCc3ccccc32)CC1 (stereo unspecified)	11.6 µM (active)	–
Cn1cc([N+](=O)[O-])c(C(=O)Nc2cnn(Cc3ccc(F)cc3)c2)n1	–	-15% (inactive)
OC(COc1ccccc1)Cn1cc(Br)cn1 (stereo unspecified)	–	-20.5% (inactive)
O=C(/C=C/c1ccccc1)N1CCN(Cc2cc(=O)n3nc(-c4ccccc4F)sc3n2)CC1	–	0.658% [at 46.1 µM] (inactive)
Cc1ccccc1CCNC(=O)C1CCC(=O)N(Cc2ccc(Cl)cc2)C1 (stereo unspecified)	–	-1.95% (inactive)
Cc1[nH]nc(-c2ccc(OCc3cnn(-c4ccccc4)c3)cc2O)c1Oc1ccc(Cl)cc1	–	-26.1% (inactive)
CC1=CC(C)(C)Nc2ccc(OC(=O)C(Cc3ccccc3)N3C(=O)C4CCCCC4C3=O)cc21 (stereo unspecified)	1.12 µM (active)	–
CCn1c(/C=C/c2ccc([N+](=O)[O-])o2)nc2ccccc2c1=O	3.66 µM (active)	–
CCOc1ccc(C(=O)CCC(=O)NC2=NCCS2)cc1	–	2.25% (inactive)
O=C(Nc1ccccc1Cl)c1ccc2nsnc2c1	–	1.68% (inactive)
CCOC(=O)CSc1nc2sc3c(c2c(=O)[nH]1)CC(C)(C)OC3	–	20% (inactive)
NS(=O)(=O)c1ccc(NC(=O)COC(=O)C2(c3ccc(F)cc3)CCCC2)cc1	–	-23.2% (inactive)
CCOc1ccc(NC(=O)CN(C)C(=O)Cc2sc(C)nc2-c2ccc(F)cc2)cc1OCC	–	19.5% (inactive)
Cc1nnc(SCC(=O)N2c3ccccc3C(C)(c3ccc(Cl)cc3)CC2(C)C)s1 (stereo unspecified)	10 µM (active)	–
Cc1ccc(Nc2nc(CSc3nnc(-c4ccncc4)n3-c3ccccc3C)cs2)cc1	8.91 µM (active)	–
O=C(c1ccc(Cl)c(S(=O)(=O)N2CCCCC2)c1)N1CCCCCC1	–	2.43% (inactive)
O=[N+]([O-])c1ccc(C=NN=Cc2ccc([N+](=O)[O-])cc2)cc1	–	11.1% [at 46.1 µM] (inactive)

SMILES	Potency	activity change, negative = inhibition
CCOc1ccccc1NC(=S)C(=C([O-])c1ccc2c(c1)OCCO2)[n+]1ccc(CC)cc1	–	7.85% [at 46.1 µM] (inactive)
COc1ccc(C(=O)NCCc2ccc(S(N)(=O)=O)cc2)cc1OC	–	1.98% (inactive)
O=C(Nc1ccccc1Cl)/C(Cl)=C(\Cl)S(=O)c1ccccc1 (stereo unspecified)	8.91 µM (active)	–
CC(=O)c1ccc(S(=O)(=O)NC2CC(=O)N(c3ccc4c(c3)OCCO4)C2)cc1 (stereo unspecified)	–	-2.24% (inactive)
CCN(CC)S(=O)(=O)c1ccc2c(c1)c(=O)c(C(=O)N1CCN(c3cccc(Cl)c3)CC1)cn2C	–	-19% [at 46.1 µM] (inactive)
N#Cc1c(NC(=O)CSc2nc3ccccc3c(=O)n2Cc2ccco2)sc2c1CCCC2	–	18.5% (inactive)
COc1ccc(CS(=O)/C(Cl)=C(/Cl)C(=O)Nc2ccc(OC)nc2)cc1 (stereo unspecified)	3.98 µM (active)	–
Cc1nc(N2CCOCC2)c2c(C)c(C(=O)Nc3ccc(C(F)(F)F)cc3)sc2n1	2.24 µM (active)	–
CCc1ccc(C(=O)C(C)OC(=O)CN2C(=O)NC3(CCCC3)C2=O)cc1 (stereo unspecified)	–	12% (inactive)
COc1ccccc1CNC(=O)C(=O)NCC(c1ccco1)S(=O)(=O)c1ccc(F)cc1 (stereo unspecified)	–	-17.7% [at 46.1 µM] (inactive)
O=C(CN1CCSc2ccccc21)N1CCN(c2ccccc2)CC1	–	7.02% [at 46.1 µM] (inactive)
CC(C)Sc1nc(N)nc2c1ncn2C1OC(CO)C(O)C1O (stereo unspecified)	–	10.1% [at 46.1 µM] (inactive)
Cc1ccc(NC2CCCN(C(=O)CCc3cn[nH]c3)C2)cc1C (stereo unspecified)	–	-7.91% (inactive)
O=C(c1ccc(N2CCOCC2)c([N+](=O)[O-])c1)N1CCN(c2ccccc2F)CC1	–	-8.55% (inactive)
CC(=O)OC1CCC2(C)C(=CCC3C4CC(=O)N(O)C(=O)C4(C)CCC32)C1 (stereo unspecified)	–	0% [at 46.1 µM] (inactive)
Cc1ccc(S(=O)(=O)N2CCC(C(=O)NCCC3=CCCCC3)CC2)cc1C	–	-19.8% (inactive)
COc1ccc(C2=NOC3(CC(=O)N(c4ccc(C)cc4)C3=O)C2)cc1 (stereo unspecified)	–	5.87% (inactive)
CC(=O)c1c(C)[nH]c(C(=O)N2CCN(S(=O)(=O)c3ccc(F)c(F)c3)CC2)c1C	–	-4.88% (inactive)
O=C(Nc1ccc2nc(SCCOc3ccccc3)sc2c1)c1ccco1	–	6.39% [at 46.1 µM] (inactive)
CCOc1ccccc1CNC(=O)c1cnc2c(-c3ccc(OCC)c(OCC)c3)c(C)nn2c1C	–	-2.1% [at 46.1 µM] (inactive)
O=S(=O)(O)c1cc2onnc2c2ccccc12	–	1.68% [at 46.1 µM] (inactive)
CN(C)c1nc(NN)nc(Nc2ccc(F)cc2)n1	–	-28% (inactive)

SMILES	Potency	activity change, negative = inhibition
COc1ccc(CCN2C(=O)c3[nH]nc(-c4ccccc4O)c3C2c2ccc(C)cc2)cc1OC (stereo unspecified)	10 µM (active)	–
COc1ccc(N2CCN(CCNC(=O)Nc3cc(Cl)ccc3Cl)CC2)cc1	–	15.1% [at 46.1 µM] (inactive)
COc1ccc(NC(=O)Nc2ccc3nsnc3c2)cc1	–	11% (inactive)
CCOc1ccc(NC(=O)COC(=O)C2CCC(=O)N2)c([N+](=O)[O-])c1 (stereo unspecified)	–	19.8% (inactive)
O=C(Nc1ncccc1O)c1ccc(S(=O)(=O)N2CCCC2)cc1	–	-16.6% (inactive)
COc1ccc(/C=C2/CCCc3ccccc3C2=O)cc1	–	-3.13% (inactive)
COc1ccc(OCCNC(=O)c2cc(C3CC3)nc3c2cnn3C(C)C)cc1	–	-1.23% (inactive)
C=CCNC(=O)C1CC2c3ccccc3C1c1ccccc12 (stereo unspecified)	–	1.7% (inactive)
O=C(Nc1nnc(S(=O)(=O)N2CCCc3ccccc32)s1)c1cccc(F)c1	–	0.0572% [at 46.1 µM] (inactive)
CCC1(C)Cc2c(sc3nc4n(c(=O)c23)CCCS4)CO1 (stereo unspecified)	–	3.11% (inactive)
COc1ccc(C(=O)ON=C2c3ccccc3-c3ccccc32)cc1OC	–	21.5% (inactive)
O=C(COC(=O)c1n[nH]c2ccccc12)Nc1ccccc1Br	–	3.48% (inactive)
CC(C)c1ccc(C=NNc2ccc([N+](=O)[O-])cn2)cc1	–	-28.7% [at 46.1 µM] (inactive)
NC(=O)C1(Nc2ccc(-c3ccccc3)cc2)CCCC1	–	12.5% (inactive)
COc1ccc(-c2nc(-c3ccccc3)no2)c(OC)c1	1.64 µM (active)	–
COC(=O)c1ccc(OC(=O)c2cnccn2)cc1	–	-6.27% [at 46.1 µM] (inactive)
Cc1ccc(-c2noc(CCC(N)=O)n2)cc1	–	3.84% (inactive)
O=c1[nH]c(CN2CCOCC2)nc2cc(Cl)ccc12	–	-4.94% [at 46.1 µM] (inactive)
Cc1ccc(NC(=S)NC(=O)c2ccc(-c3ccccc3)cc2)cc1	–	-8.74% (inactive)
CCOC(=O)c1ccc(NC(=O)c2ccc(NC(=O)C3CCCO3)cc2)cc1 (stereo unspecified)	–	-16.3% [at 46.1 µM] (inactive)
CCn1c(SCC(=O)Nc2ccc(Br)cc2)nc2sc3c(c2c1=O)CCN(C)C3	–	13.2% [at 46.1 µM] (inactive)
O=c1[nH]c2c(c(=O)n1-c1ccccc1)CCO2	–	-1.14% (inactive)

SMILES	Potency	activity change, negative = inhibition
COCC(C)n1c(SCC(=O)NC2CCCCC2C)nc2ccccc2c1=O (stereo unspecified)	–	-23.2% (inactive)
O=C(NN=CC=Cc1ccccc1)C(O)C(O)C(=O)NN=CC=Cc1ccccc1 (stereo unspecified)	–	-0.517% (inactive)
COc1ccc(/C=C2\SC(=O)N(CCC(=O)NC3CCS(=O)(=O)C3)C2=O)cc1 (stereo unspecified)	–	-21.2% [at 46.1 µM] (inactive)
CN(c1cccc(NC(=O)Nc2ccc(Cl)cc2)c1)S(C)(=O)=O	–	-26.4% (inactive)
C=CCn1c(C)cc(C2=NNC(=NCC)SC2)c1C	1.64 µM (active)	–
CCOc1ccc(NC(=O)c2cn(C3CCCCC3)c(=O)c3c2c2ccccc2n3C)cc1	–	7.33% [at 46.1 µM] (inactive)
Cn1c2ccccc2c2c(C(=O)N3CCN(c4ccc(F)cc4)CC3)cn(C3CCCC3)c(=O)c21	10 µM (active)	–
Cc1ccc(-n2cnc3cc(C(=O)NCCC4=CCCCC4)ccc32)cc1Cl	–	12.8% [at 46.1 µM] (inactive)
COc1cc(NC(=O)CSc2ccc(-c3cccnc3)nn2)cc(OC)c1	–	2.53% (inactive)
CC(C)(CNC(=O)Cc1ccc(Cl)cc1Cl)N1CCOCC1	–	12.5% [at 46.1 µM] (inactive)
Cc1c(Cl)cccc1NC(=S)NCc1ccc2c(c1)OCO2	–	-5.04% (inactive)
CCCN1CCN(C(=O)CCCNC(=O)c2ccc(Cl)cc2)CC1	–	19.3% [at 46.1 µM] (inactive)
CCCN(CCC)c1nc2c(C)cccn2c(=O)c1/C=C1/SC(=S)N(Cc2ccco2)C1=O	–	-2.89% [at 46.1 µM] (inactive)
CSc1ncc(Sc2ccccc2)c(C(=O)O)n1	–	-7.12% (inactive)
COc1ccc(CCN(C)CCN2C(=O)c3ccccc3C2=O)cc1OC	–	11.1% (inactive)
Cc1ccc(NC(=O)C(C)OC(=O)C2CC3CCCC(C2)C3=O)cc1S(=O)(=O)N1CCOCC1 (stereo unspecified)	–	-0.229% (inactive)
COc1ccc2oc(C(=O)N(CC(C)C)C3CCS(=O)(=O)C3)c(C)c2c1 (stereo unspecified)	–	-9.26% (inactive)
CCOC(=O)CN1C(C(=O)c2ccccc2)=C(OC(=O)C(C)(C)C)c2ccccc2S1(=O)=O	–	10.1% [at 46.1 µM] (inactive)
CCCC=Cc1ccc(CN2C(C(C)C)C(=O)N(Cc3cn(CC4CCCCC4)nn3)CCS2(=O)=O)cc1 (stereo unspecified)	25 µM (active)	–
Cc1ccc(C(CC(=O)O)NC(=O)c2ccc(S(=O)(=O)N3CCCC3)cc2)cc1 (stereo unspecified)	–	10.2% (inactive)
CN(C)S(=O)(=O)c1cccc(NC(=O)COC(=O)c2cc(=O)[nH]c(=O)[nH]2)c1	–	10.8% (inactive)
CCNC(=O)CCc1nc(-c2ccc(C(C)(C)C)cc2)no1	11.2 µM (active)	–

SMILES	Potency	activity change, negative = inhibition
Cn1cc(/C=C/c2nc3ccccc3c(=O)n2-c2cccc([N+](=O)[O-])c2)c2ccccc21	–	4.13% (inactive)
CC1(C)N=C(N)NC(Nc2ccc(Cl)cc2)=N1	–	7.27% [at 46.1 µM] (inactive)
O=S(=O)(c1ccc(Br)cc1)c1nc(-c2ccccc2)oc1NCc1cccnc1	–	-22.6% (inactive)
C=CCN(CC=C)S(=O)(=O)c1ccc(C(=O)Nc2nc3c(s2)CCc2ccccc2-3)cc1	3.16 µM (active)	–
Cc1ccc(S(=O)(=O)N2CCC(=O)N([C@H](COCc3ccccc3)C(C)C)CC2)cc1	–	-26.5% [at 46.1 µM] (inactive)
C=C(C)COc1ccc(-c2n[nH]c(C)c2-c2ccccc2OC)c(O)c1	7.08 µM (active)	–
CCC(=O)N1CCN(c2ccccc2NC(=O)COc2cccc(C)c2C)CC1	–	-25.8% (inactive)
CCS(=O)(=O)Nc1ccc(C2=NN(S(=O)(=O)c3ccc(F)cc3)C(c3ccco3)C2)cc1 (stereo unspecified)	7.3 µM (active)	–
COc1ccc(C2=Nc3cc(C)ccc3OC2)cc1	10 µM (active)	–
COCCN(CCOC)C(=S)Nc1ccccc1Cl	–	-7.1% (inactive)
O=C(Nc1cccc([N+](=O)[O-])c1)c1ccc2c(c1)OCO2	–	-0.181% (inactive)
Cn1c(SCC(=O)N2CCCc3ccccc32)nc2ccccc2c1=O	12.6 µM (active)	–
COc1ccc(CNC(=O)CN2C(=O)c3ccccc3S2(=O)=O)cc1	–	14% (inactive)
Cn1cccc1C(=O)OCC(=O)c1ccc(Br)s1	–	22.3% (inactive)
O=C(c1cn(-c2ccccc2)nc1-c1cc2ccccc2oc1=O)N1CCOCC1	–	-3.07% [at 46.1 µM] (inactive)
COc1ccc(N2CCN(C(=O)CCNC(=O)c3ccc(Br)cc3)CC2)cc1	–	-23.1% (inactive)
O=C(OC12CC3CC(CC(C3)C1)C2)c1ccc(NCc2cc(O)ccc2O)cc1	10 µM (active)	–
CN1CCOC1c1ccc(C2OCCN2C)cc1 (stereo unspecified)	–	0.075% (inactive)
